Reference: PubChem BioAssay AID540333 (Southern Research Specialized Biocontainment Screening …, 2011)
Out of some 10,000 compounds screened, about 320 (3.2%) were called active. No stated cut-off is given here; in the data, active means CPE inhibition mostly above about 9.1% (no sharp cut-off); inactive means mostly below about 7.2%. The list comes from a sample in which actives are over-represented; it also holds similar structures and randomly drawn compounds.

experiment: Dengue virus cytopathic effect inhibitors, cell-based, CPE readout, HTS (AID 540333); conditions: Dengue virus CPE inhibition in host cells, at 20 µM; stronger effect = higher value

Row | Structure (SMILES) | CPE inhibition
1 | Cc1ccc(NC(=O)C(OC(=O)c2ccc(NC(N)=O)cc2)c2ccccc2)cc1Cl (configuration not stated) | 15.2% (active)
2 | C/C(=N\NC(=O)CSc1nnc(C)s1)c1ccc(Cl)cc1 | inactive
3 | Cc1ccc(N=Nc2ccc(O)c3ncccc23)cc1 | 0.345% (inactive)
4 | Cc1ccc(CN2C(=O)C(CC(C)C)Nc3ncnc(N4CCN(c5ccccc5)CC4)c32)cc1 (configuration not stated) | 37.1% (active)
5 | O=C(CN1C(=O)/C(=C\C=C\c2ccccc2)SC1=S)Nc1ccc(F)cc1 | 1.02% (inactive)
6 | CCCCNC(=O)c1onc(CSc2cccc(OC)c2)c1C(=O)O | inactive
7 | O=S(=O)(c1ccccc1)N1CCN(C(=S)Nc2ccc(F)cc2)CC1 | 1.81% (inactive)
8 | Cc1ccccc1OCCNC(=O)/C=C/c1ccccc1 | inactive
9 | CCn1c(SCC(=O)N2c3ccccc3CCc3ccccc32)nnc1-c1ccc(OC)cc1 | 1.05% (inactive)
10 | CCC(C)c1ccccc1NC(=O)COC(=O)c1ccc2[nH]c3c(c2c1)CCCC3 (configuration not stated) | 25.9% (active)
11 | CC1(c2nnc(Cc3ccccc3)o2)CC(c2ccccc2F)=NO1 (configuration not stated) | inactive
12 | COc1ccc(NC(=O)CCC(=O)OCc2ccc(Br)cc2)cc1 | 0.265% (inactive)
13 | CCO[C@@H]1OC(C(=O)O)=C[C@H](c2cn(C(C)=O)c3ccccc23)[C@H]1CCCO | inactive
14 | CCOc1ccc(C(=O)Nc2cccc(-c3nc4ccccc4[nH]3)c2C)cc1[N+](=O)[O-] | 1.88% (inactive)
15 | CN(c1ccccc1)S(=O)(=O)c1ccc(Cl)c(C(=O)NCCc2c[nH]c3ccccc23)c1 | 2.39% (inactive)
16 | Cc1nn(-c2ccccc2)c(Cl)c1/C=N/NC(=O)c1cccnc1 | 4.37% (inactive)
17 | CCOC(=O)c1cc(-c2ccccc2)sc1NC(=O)CC | inactive
18 | Cc1ccc(/C=C/C(=O)OCC(=O)Nc2ccccc2Sc2ccccc2)cc1 | inactive
19 | O=C(NC(=S)NC1CCCC1)c1ccccc1Br | 0.11% (inactive)

Row | Structure (SMILES) | CPE inhibition
20 | O=C(NCc1ccccc1)C1=C[C@@H](C2CCCCC2)C[C@@H](OCCCCO)O1 | 2.12% (inactive)
21 | CCCc1cc(=O)[nH]c(SCC(=O)N2CCN(S(=O)(=O)c3ccc4ccccc4c3)CC2)n1 | inactive
22 | CC(=O)Oc1ccccc1C1=NN(C(=O)/C=C/c2ccccc2)C(c2ccccc2)C1 (configuration not stated) | 8.09% (inactive)
23 | COc1cc(/C=C(\C#N)C(=O)NC2CCCCC2C)ccc1OS(=O)(=O)c1ccc(C)cc1 (configuration not stated) | inactive
24 | CCC1Nc2ncnc(N3CCN(c4ccccc4)CC3)c2N(Cc2ccc(Br)cc2)C1=O (configuration not stated) | 11.1% (active)
25 | C=C(C)C1CC=C(C)/C(=N/NC(=O)c2cccc([N+](=O)[O-])c2)C1 (configuration not stated) | inactive
26 | COC(=O)c1cc(NC(=S)NCc2ccc(Cl)cc2)cc(C(=O)OC)c1 | 13.6% (active)
27 | CC(C(=O)NC1CCCc2ccccc21)N1CCN(c2ccc(F)cc2)CC1 (configuration not stated) | 0.305% (inactive)
28 | Cc1ccc(C)c(OCC(=O)Nc2ccc(S(=O)(=O)Nc3ccccn3)cc2)c1 | 0.235% (inactive)
29 | NNC(=O)c1ccc(COc2cccc3ccccc23)cc1 | 0.845% (inactive)
30 | CC(C)(C)OC(=O)CNC(=O)c1[nH]cnc1C(=O)NC1CCN(C(=O)OC(C)(C)C)CC1 | inactive
31 | COCCCN(C(=S)Nc1cc(Cl)cc(Cl)c1)C(C)c1ccncc1 (configuration not stated) | 16.4% (active)
32 | O=C(Oc1ccccc1N1C(=O)C2CC=CCC2C1=O)c1ccc(Br)cc1 (configuration not stated) | 0.075% (inactive)
33 | Cc1cc(-c2n[nH]c(=S)n2/N=C/c2ccccc2[N+](=O)[O-])n[nH]1 | 0.73% (inactive)
34 | N#Cc1ccsc1NC(=O)CN(Cc1ccccc1)Cc1ccccc1 | 9.87% (active)
35 | O=C(CSCc1ccc([N+](=O)[O-])cc1)NC1CC1 | 2.12% (inactive)
36 | COc1ccccc1-n1cc(-c2ccc(Cl)cc2)[nH]c1=O | 0.275% (inactive)
37 | Cc1ccc(-c2nn(-c3ccccc3)cc2/C=C/C(=O)Nc2nccs2)cc1 | 3.35% (inactive)
38 | Cc1cc(C)nc(NC(=NCCc2c[nH]c3ccccc23)NC(=O)Nc2ccccc2)n1 | 13.5% (active)

Row | Structure (SMILES) | CPE inhibition
39 | CC(=O)c1ccc(NC(=O)CN2C(=O)/C(=C/C=C/c3ccccc3)SC2=S)cc1 | 0.165% (inactive)
40 | Cc1ccc(C2=[N+]([O-])C(C)(C)N(O)C2(C)C)cc1 | inactive
41 | O=[N+]([O-])c1ccc(N2CCOCC2)cc1SCc1ccco1 | 0.08% (inactive)
42 | O=C(COc1cccc2c1CCN(Cc1ccc(Br)cc1)C2=O)NCc1ccco1 | 13.9% (active)
43 | CCOc1ccc(/C=C/C(=O)Nc2ccccc2C(F)(F)F)cc1 | inactive
44 | O=C(COc1ccc(Cl)cc1)OCC(=O)N1CCCc2ccccc21 | inactive
45 | O=S(=O)(NCCC(c1ccc(F)cc1)c1ccco1)c1ccccc1 (configuration not stated) | 14.2% (active)
46 | O=S(=O)(Nc1ccc(N=Nc2ccc(O)c3ccccc23)cc1)c1ccccc1 | 10.4% (active)
47 | CCOC(=O)[C@@H]1[C@H]2COc3ccc(Br)cc3[C@@H]2N2C(=O)N(c3ccc(OC)cc3)C(=O)[C@]12C | 1.7% (inactive)
48 | Cc1ccc(NC(=O)c2cc(S(=O)(=O)NCCc3ccccc3)ccc2F)cc1Cl | 2.79% (inactive)
49 | CCCN(CC(=O)Nc1ccc(F)c(F)c1F)CC(=O)Nc1c(Cl)cccc1Cl | 1.15% (inactive)
50 | N#Cc1ccsc1NC(=O)CN1CCN(c2ccccc2O)CC1 | inactive
51 | CC1(C(=O)NC(=S)N(Cc2ccccc2)c2ccccn2)CC1(Cl)Cl (configuration not stated) | 0.075% (inactive)
52 | COc1cccc(-c2c(-c3cc(OC)cc(OC)c3)n(C)c3ccc(Br)cc23)c1 | 1.34% (inactive)
53 | COCCCN(C(=S)Nc1ccc(C)cc1Cl)C(C)c1ccncc1 (configuration not stated) | inactive
54 | Cc1cc(C(=O)N/N=C/c2cc(Cl)cc([N+](=O)[O-])c2O)c2ccccc2n1 | 0.08% (inactive)
55 | COc1cccc(C(C)NC(=O)c2c(F)cccc2Cl)c1 (configuration not stated) | 0.965% (inactive)
56 | O=C(CSc1ccccc1)Nc1cc(Cl)ccc1Oc1ccccc1 | 3.48% (inactive)
57 | CSc1ccc(/C=N/NC(=O)COc2ccc(Br)cc2Cl)cc1 | 3.23% (inactive)
